Over roughly 33,000 sequences, “E-score (-0.5 to 0.5)” has its median near -0.015; the highest 2% begin near 0.3. Only a selection was taken, and the highest values are over-represented in it overall.
Target: T1, Abf1 (UniProt P14164)
T1 sequence: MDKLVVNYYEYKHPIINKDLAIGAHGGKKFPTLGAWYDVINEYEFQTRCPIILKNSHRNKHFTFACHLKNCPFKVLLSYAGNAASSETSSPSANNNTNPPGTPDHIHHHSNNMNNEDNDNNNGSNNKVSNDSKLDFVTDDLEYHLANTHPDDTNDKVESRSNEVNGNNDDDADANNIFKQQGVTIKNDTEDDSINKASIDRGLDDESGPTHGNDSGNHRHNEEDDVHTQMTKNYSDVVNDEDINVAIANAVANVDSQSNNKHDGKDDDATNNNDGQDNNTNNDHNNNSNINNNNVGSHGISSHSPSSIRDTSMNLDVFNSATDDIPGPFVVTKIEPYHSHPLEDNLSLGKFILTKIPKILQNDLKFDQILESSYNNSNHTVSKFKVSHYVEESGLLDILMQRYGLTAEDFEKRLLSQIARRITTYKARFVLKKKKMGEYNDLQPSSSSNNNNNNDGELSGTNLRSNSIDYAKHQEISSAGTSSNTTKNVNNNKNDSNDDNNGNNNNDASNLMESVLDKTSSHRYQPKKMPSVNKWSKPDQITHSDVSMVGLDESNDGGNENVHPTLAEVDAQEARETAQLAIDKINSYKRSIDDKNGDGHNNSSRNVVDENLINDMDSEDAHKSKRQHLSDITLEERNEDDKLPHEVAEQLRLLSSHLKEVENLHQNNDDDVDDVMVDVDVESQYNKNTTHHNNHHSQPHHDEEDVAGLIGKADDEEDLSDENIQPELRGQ
Assay: PBM E-score (8-mer binding enrichment) (E-score (-0.5 to 0.5)); higher = stronger / more preferred TF binding
Conditions: protein concentration: 200 nM; construct: GST-full length
How it was run: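 Masliner-normalised scans of fluorescent anti-GST signal were the basis for scoring. That signal came from GST-tagged yeast transcription factors applied at about 100-200 nM to double-stranded universal all-10-mer Agilent arrays on fresh or once-stripped slides. Each ungapped eight-base word, pooled with its reverse complement, received an E-score from the Universal PBM Analysis Suite.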

Row | Sequence | PBM E-score
1 | CCACGGCG | 0.142
2 | CGGAGAAC | -0.184
3 | CTACGAAC | 0.275
4 | TTGATAAA | 0.23
5 | GGTGACTA | 0.149
6 | AGTTCGTG | 0.326
7 | CTTGCATA | 0.0552
8 | CGTTCAGA | 0.0456
9 | GCCCACGA | 0.019
10 | CCAGCCAC | -0.0544
11 | ACGTTCAA | 0.155
12 | ATATCGTC | 0.336
13 | CTGTCACA | 0.138
14 | CGCCTGAG | -0.0541
15 | ATCATACA | 0.236
16 | CTTGTGGA | -0.249
17 | AACCTGGC | -0.112
18 | CGTCATCC | 0.167
19 | ATAAGTGA | 0.3
20 | GATGGGCC | -0.28
21 | GTGACCAC | 0.175
22 | TCGATCGA | -0.141
23 | CATCGTGA | 0.135
24 | AAGGAACA | -0.0655
25 | AAGTGTTC | -0.0135

Row | Sequence | PBM E-score
26 | CAGTAATG | -0.0287
27 | ATGTTAAT | -0.0223
28 | CAGGATGA | 0.197
29 | GTCGTATA | 0.402
30 | ATATGATA | 0.316
31 | ATGACAAT | 0.344
32 | GGACGTCA | 0.0888
33 | AGCAGTAC | -0.0878
34 | CCAAAAGC | -0.0875
35 | CACGTACA | 0.0758
36 | AGGCCTTG | -0.302
37 | ATTGTCAA | -0.0577
38 | CGCACGAG | 0.156
39 | TAGCCCTA | -0.149
40 | ATCGTCTC | 0.25
41 | CAAACGGG | -0.0186
42 | AGTACCGG | -0.202
43 | CAGACAAC | -0.0277
44 | AGGTCAGC | -0.0373
45 | CCCGCTAG | -0.157
46 | CTCATCAC | 0.217
47 | AAGATCAT | 0.289
48 | CACGATAA | 0.296
49 | CCCACGAG | 0.0399
50 | ATGACTGA | -0.0877

Row | Sequence | PBM E-score
51 | ATACCGGC | 0.0536
52 | CGTCATAG | 0.143
53 | GGTTCGTA | 0.14
54 | ACAGCCGC | -0.223
55 | GTGATCTA | 0.407
56 | AGATAATA | 0.107
57 | TGTACGAA | 0.427
58 | GCATATCC | 0.179
59 | GTCACTGA | 0.253
60 | AGTGACCA | 0.308
61 | TGATCCCA | -0.0944
62 | ATGGAAAA | 0.177
63 | AATAACGC | -0.118
64 | GGGATCAC | -0.0214
65 | GCGTGGCA | -0.0717
66 | CGTGCACG | 0.419
67 | CCCATTTA | -0.0213
68 | AGCGGTAC | -0.161
69 | AATGAGAT | 0.148
70 | ACTCTGTG | -0.0599
71 | GACGAAAA | 0.337
72 | GAGAGGCA | -0.176
73 | GCTACAGA | -0.126
74 | AATCATCT | 0.184
75 | ATCACGCC | 0.253

Row | Sequence | PBM E-score
76 | CTTAGCGC | 0.117
77 | TATAAATA | 0.257
78 | AATATCAA | 0.0238
79 | AGAAGTGA | 0.243
80 | ACTTGTCT | -0.0797
81 | CACGGCGG | 0.00732
82 | GCGGACGA | 0.276
83 | ACGAATGC | 0.185
84 | ACACCAAT | 0.0514
85 | GATGTCAC | 0.395
86 | AATCATGA | 0.274
87 | ACGACGTG | 0.232
88 | ACCACTGG | -0.103
89 | CGTACCAG | 0.0671
90 | ATTGACGG | 0.211
91 | CTGACACA | -0.208
92 | CGTGACAC | 0.252
93 | AACCGGGC | -0.103
94 | CGACAAAA | 0.241
95 | GATCCAAA | 0.111
96 | TAAATGCA | 0.0499
97 | TATCGTCA | 0.33
98 | ATAGTGAC | 0.35
99 | CGAGAGAA | 0.0467
100 | AAGACAAC | 0.0616

Row | Sequence | PBM E-score
101 | ATATCGTA | 0.203
102 | TCCGTAAA | 0.145
103 | GAATGAAA | -0.0868
104 | AATAACGA | 0.325
105 | GTGATCAA | 0.392
106 | CTGTACGC | -0.106
107 | AGAAGTTG | -0.0778
108 | ATCACGAT | 0.26
109 | GTGATGCA | 0.185
110 | ACAACTCG | 0.0757
111 | TCACACGA | 0.297
112 | GCGATTTA | 0.114
113 | ATAATGAT | 0.344
114 | GCACCGTA | 0.0841
115 | TTACATAA | 0.197
116 | CATAGAAA | 0.105
117 | CGACGACG | 0.177
118 | CGTTCGTA | 0.345
119 | GTATACGA | 0.242
120 | AGGTGTCA | -0.0121
121 | ACCGCTGA | -0.057
122 | AGTTTATC | 0.173
123 | CGTCATTA | 0.327
124 | CCGTATCA | 0.28
125 | CGACCCTC | -0.152

Row | Sequence | PBM E-score
126 | TAACGATA | 0.36
127 | CGACATCC | 0.121
128 | CCTTTTAA | 0.0637
129 | CCCCGGAC | -0.105
130 | GGCCATCA | -0.255
131 | CAACGACA | 0.208
132 | GAATGAGA | 0.0436
133 | CAACGTTC | -0.145
134 | GGCCGTAC | 0.367
135 | CATATCAG | 0.0515
136 | AACATCAT | 0.309
137 | TATCATGA | 0.306
138 | CCGACTAC | -0.119
139 | GGGATATA | -0.045
140 | CAGTCCAA | -0.177
141 | CCCCATGA | -0.167
142 | AGTGTGGA | -0.0464
143 | GCTTCGCC | -0.147
144 | ATCTGCAG | -0.106
145 | GAGTGATA | 0.424
146 | ATTAGCGA | 0.136
147 | AATTATCC | 0.0502
148 | CGACATCG | 0.301
149 | ACCCTACA | -0.153
150 | CTATCACC | 0.226

Row | Sequence | PBM E-score
151 | GGAGTGAC | 0.333
152 | TAATATAA | 0.196
153 | TGTATCAA | -0.0209
154 | CCGTACAG | 0.21
155 | ACCTTTAC | -0.0849
156 | TAGGTCAA | 0.0576
157 | ATTATGCC | 0.0573
158 | TAGTGAAA | -0.0802
159 | ACACTACA | 0.169
160 | AGTTCGTC | 0.164
161 | AGCCAGAG | -0.0331
162 | AAACAACG | 0.0689
163 | GTCACTCA | 0.238
164 | GTAGATCA | 0.319
165 | TCACGACA | 0.257
166 | CAGTCGGG | 0.0146
167 | CTCGTGTA | 0.157
168 | CGGATAGA | 0.147
169 | GTTCACTA | 0.115
170 | CTTCTATC | 0.0251
171 | ACGAACGA | 0.314
172 | ATGGGTTC | -0.0947
173 | GACGAAAC | 0.344
174 | ACTCGTTG | -0.00197

— the supplement of paper PMC3334620
